Compounds without any hit were thinned out: in the full panel of roughly 79,000, 15% have a hit. A number with no mark means an inactive call. The source made the active and inactive calls. Cut-off read from the data, not from the text of the source: active = growth inhibition above about 70%; inactive = the rest.

The nature of assay [1]: NCI Yeast Anticancer Drug Screen. Data for the rad50 strain (AID 155).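 Note: 0% = growth of vehicle-only cultures of the same strain.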 To be noted: S. cerevisiae rad50 strain growth inhibition, stronger effect = higher value. In short, it runs like this: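 Readout: growth inhibition relative to vehicle-treated cultures. Compound exposure was carried out in a genetically defined yeast strain deficient in DNA damage repair.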
Assay [2] in a line: NCI Yeast Anticancer Drug Screen. Data for the mec2-1 strain (AID 157). As to conditions: S. cerevisiae mec2-1 strain, stronger effect = higher value. In short, it runs like this: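 Yeast mec2-1 mutant treated with compound. Readout: growth inhibition vs vehicle controls.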
Assay [3] is described as follows: NCI Yeast Anticancer Drug Screen. Data for the sgs1 mgt1 strain (AID 161).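 Note: 0% = growth of cultures given vehicle only.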 As to conditions: S. cerevisiae sgs1 mgt1 strain, stronger effect = higher value. In a few lines: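 Test agents were incubated with a DNA-repair-mutant yeast strain. Growth was then read and compared against vehicle-treated controls.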
Assay [4] in a line: NCI Yeast Anticancer Drug Screen. Data for the cln2 rad14 strain (AID 165).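 Note: 0% = growth equal to vehicle treated cultures.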 As to conditions: S. cerevisiae cln2 rad14 strain, stronger effect = higher value. In short, it runs like this: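 cln2 rad14 yeast strain; compound exposure; growth inhibition read vs vehicle controls.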
Assay [5] can be described thus: NCI Yeast Anticancer Drug Screen. Data for the bub3 strain (AID 167). To be noted: S. cerevisiae bub3 mutant strain, stronger effect = higher value. In short, it runs like this:
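Readout: yeast growth inhibition, expressed relative to vehicle-only wells. The test organism is a mutant strain from a panel with lesions in DNA repair or checkpoint genes.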

Assay [6] in a line: NCI Yeast Anticancer Drug Screen. Data for the mlh1 rad18 strain (AID 175). As to conditions: S. cerevisiae mlh1 rad18 strain growth inhibition, stronger effect = higher value. In a few lines: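 Yeast w/ defined DNA-repair lesions; compound exposure; growth vs vehicle controls → % inhibition.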
Where [7] appears, read: at 5.0 µM (retest, dose inferred, filed as 0.5).
The mark [8] stands for this setting: at 50.0 µM (retest, dose inferred, filed as 5.0).

For `O=C1C(=O)c2cc(Cl)ccc2-c2ccc(Cl)cc21`, the growth inhibition in assay [1] (setting [7]) was 20%; in assay [1] (setting [8]), 90% (active); in assay [1] (at 50.0 µM), 91% (active); in assay [2] (setting [7]), 30%; in assay [2] (setting [8]), 95% (active); in assay [2] (at 50.0 µM), 93.9% (active). Also, the growth inhibition in assay [3] (setting [7]) was 33%; in assay [3] (setting [8]), 95% (active); in assay [3] (at 50.0 µM) it was 94% (active); in assay [4] (setting [7]), -4%; in assay [4] (setting [8]) it was 94% (active); in assay [4] (at 50.0 µM), 88.5% (active). Besides, the growth inhibition is 56% in assay [5] (setting [7]); 94% (active) in assay [5] (setting [8]); 86.6% (active) in assay [5] (at 50.0 µM); 30% in assay [6] (setting [7]); 95% (active) in assay [6] (setting [8]); 93.5% (active) in assay [6] (at 50.0 µM).
In the case of `N#C/C(=C\c1cccnc1)c1csc2ccccc12`, the growth inhibition is 2% in assay [1] (setting [7]); 86% (active) in assay [1] (setting [8]); 95.3% (active) in assay [1] (at 50.0 µM); 8% in assay [2] (setting [7]); 91% (active) in assay [2] (setting [8]); 88.8% (active) in assay [2] (at 50.0 µM). Besides, the growth inhibition in assay [3] (setting [7]) is 2%; in assay [3] (setting [8]) it was 85% (active); in assay [3] (at 50.0 µM), 75.2% (active); in assay [4] (setting [7]), 1%; in assay [4] (setting [8]) it was 83% (active); in assay [4] (at 50.0 µM) it was 73% (active). Further, the growth inhibition is 1% in assay [5] (setting [7]); 83% (active) in assay [5] (setting [8]); 94.2% (active) in assay [5] (at 50.0 µM); -5% in assay [6] (setting [7]); 88% (active) in assay [6] (setting [8]); 94.4% (active) in assay [6] (at 50.0 µM).
On to `CN(C)c1ccc(C2(c3ccc(N(C)C)cc3)OC(=O)c3ccccc32)cc1`, for which the growth inhibition in assay [1] (setting [7]) is 2%; in assay [1] (setting [8]), -6%; in assay [1] (at 50.0 µM), 26.6%; in assay [2] (setting [7]) it was 1%; in assay [2] (setting [8]), -6%; in assay [2] (at 50.0 µM), 14.2%. For the same compound, the growth inhibition in assay [3] (setting [7]) was 1%; in assay [3] (setting [8]) it was -3%; in assay [3] (at 50.0 µM) it was 14.5%; in assay [4] (setting [7]) it was -5%; in assay [4] (setting [8]), -26%; in assay [4] (at 50.0 µM), 16.9%. In addition, the growth inhibition was 60% in assay [5] (setting [7]); 61% in assay [5] (setting [8]); 82.6% (active) in assay [5] (at 50.0 µM); -9% in assay [6] (setting [7]); -40% in assay [6] (setting [8]); 38.9% in assay [6] (at 50.0 µM).
With `CC(=O)Oc1c2c(c(C)c3ccccc13)C(=O)c1cccnc1C2=O`, the growth inhibition in assay [1] (setting [7]) was 6%; in assay [1] (setting [8]), 4%; in assay [1] (at 50.0 µM), 98.4% (active); in assay [2] (setting [7]), 6%; in assay [2] (setting [8]), 5%; in assay [2] (at 50.0 µM) it was 98.8% (active). Moreover, the growth inhibition was 5% in assay [3] (setting [7]); 6% in assay [3] (setting [8]); 98.7% (active) in assay [3] (at 50.0 µM); 10% in assay [4] (setting [7]); 0% in assay [4] (setting [8]); 97.8% (active) in assay [4] (at 50.0 µM). In addition, the growth inhibition in assay [5] (setting [7]) was 4%; in assay [5] (setting [8]) it was -1%; in assay [5] (at 50.0 µM) it was 98.2% (active); in assay [6] (setting [7]), 3%; in assay [6] (setting [8]) it was 2%; in assay [6] (at 50.0 µM), 98.6% (active).
Consider `O=c1[nH]c2c([N+](=O)[O-])cc(Cl)cc2nc1/C=C(\O)c1ccccn1`, for which the growth inhibition in assay [1] (setting [7]) was 8%; in assay [1] (setting [8]) it was 61%; in assay [1] (at 50.0 µM) it was 51.8%; in assay [2] (setting [7]), -1%; in assay [2] (setting [8]), 26%; in assay [2] (at 50.0 µM) it was 5.8%. In addition, the growth inhibition is 7% in assay [3] (setting [7]); 41% in assay [3] (setting [8]); 49.2% in assay [3] (at 50.0 µM); 4% in assay [4] (setting [7]); 52% in assay [4] (setting [8]); 37% in assay [4] (at 50.0 µM). The growth inhibition was 14% in assay [5] (setting [7]); 27% in assay [5] (setting [8]); 12.1% in assay [5] (at 50.0 µM); 11% in assay [6] (setting [7]); 46% in assay [6] (setting [8]); 79.2% (active) in assay [6] (at 50.0 µM).
`COc1c2c(cc3ccc(=O)oc13)C(Cl)C(Cl)O2` (configuration not stated): the growth inhibition was 7% in assay [1] (setting [7]); 97% (active) in assay [1] (setting [8]); 77.7% (active) in assay [1] (at 50.0 µM); 4% in assay [2] (setting [7]); 98% (active) in assay [2] (setting [8]); 84.8% (active) in assay [2] (at 50.0 µM). Further, the growth inhibition in assay [3] (setting [7]) was 10%; in assay [3] (setting [8]), 98% (active); in assay [3] (at 50.0 µM) it was 92.8% (active); in assay [4] (setting [7]), -16%; in assay [4] (setting [8]), 97% (active); in assay [4] (at 50.0 µM), 18.9%. Besides, the growth inhibition in assay [5] (setting [7]) was 9%; in assay [5] (setting [8]) it was 98% (active); in assay [5] (at 50.0 µM) it was 91.2% (active); in assay [6] (setting [7]), 14%; in assay [6] (setting [8]) it was 97% (active); in assay [6] (at 50.0 µM), 97.7% (active).
For `COc1ccc(OC)c(CC(Cl)(C#N)C#N)c1`, the growth inhibition in assay [1] (setting [7]) was 33%; in assay [1] (setting [8]), 99% (active); in assay [1] (at 50.0 µM) it was 98.2% (active); in assay [2] (setting [7]), 48%; in assay [2] (setting [8]), 100% (active); in assay [2] (at 50.0 µM), 99.8% (active). The growth inhibition was 48% in assay [3] (setting [7]); 99% (active) in assay [3] (setting [8]); 99.7% (active) in assay [3] (at 50.0 µM); 20% in assay [4] (setting [7]); 99% (active) in assay [4] (setting [8]); 99% (active) in assay [4] (at 50.0 µM). Further, the growth inhibition is 34% in assay [5] (setting [7]); 99% (active) in assay [5] (setting [8]); 99.8% (active) in assay [5] (at 50.0 µM); 61% in assay [6] (setting [7]); 99% (active) in assay [6] (setting [8]); 99.6% (active) in assay [6] (at 50.0 µM).
As for `O=C(N/C(=C\c1nc2ccccc2s1)c1ccccc1O)c1ccccc1`, the growth inhibition is -10% in assay [1] (setting [7]); 68% in assay [1] (setting [8]); 29.8% in assay [1] (at 50.0 µM); 7% in assay [2] (setting [7]); 30% in assay [2] (setting [8]); 12.3% in assay [2] (at 50.0 µM). Moreover, the growth inhibition in assay [3] (setting [7]) was -16%; in assay [3] (setting [8]), 31%; in assay [3] (at 50.0 µM), 38.5%; in assay [4] (setting [7]), 2%; in assay [4] (setting [8]) it was 41%; in assay [4] (at 50.0 µM), 17.2%. For the same compound, the growth inhibition in assay [5] (setting [7]) is -5%; in assay [5] (setting [8]), 75% (active); in assay [5] (at 50.0 µM) it was 32.4%; in assay [6] (setting [7]), 19%; in assay [6] (setting [8]), 37%; in assay [6] (at 50.0 µM) it was 32%.
`C(=C\c1ccc(-[n+]2nc(-c3ccccc3)nn2-c2ccccc2)cc1)/c1ccccc1`: the growth inhibition in assay [1] (setting [7]) is 85% (active); in assay [1] (setting [8]) it was 98% (active); in assay [1] (at 50.0 µM) it was 91.5% (active); in assay [2] (setting [7]), 81% (active); in assay [2] (setting [8]), 100% (active); in assay [2] (at 50.0 µM), 93.4% (active). Besides, the growth inhibition in assay [3] (setting [7]) is 79% (active); in assay [3] (setting [8]), 100% (active); in assay [3] (at 50.0 µM), 93.4% (active); in assay [4] (setting [7]), 54%; in assay [4] (setting [8]) it was 99% (active); in assay [4] (at 50.0 µM), 93.2% (active). Moreover, the growth inhibition in assay [5] (setting [7]) was 86% (active); in assay [5] (setting [8]), 99% (active); in assay [5] (at 50.0 µM), 92.3% (active); in assay [6] (setting [7]) it was 95% (active); in assay [6] (setting [8]) it was 99% (active); in assay [6] (at 50.0 µM) it was 90.9% (active).

(Values after PubChem BioAssay (NCI).)
